# An excerpt weighted towards active compounds, which were near 2.9% of everything screened.
# PAFAH2 FP inh = inhibitors of human PAFAH2 | AID 492956 | recombinant PAFAH2, FP-rhodamine activity probe, fluorescence polarization | inhibition, % at 3.39 µM | Q99487 | 340,000 compounds, 0.99% hits;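 active = inhibition above the mean over all tested compounds plus 3 SD, cut at about 30% in these data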;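 note: inhibitors block probe labeling of enzyme so polarization drops; 0% = enzyme with DMSO and 100% = wells lacking PAFAH2 protein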
# PAFAH1B2 inh = inhibitors of human PAFAH1B2; P68402; recombinant PAFAH1B2, FP-rhodamine activity probe, fluorescence polarization; inhibition, % at 3.39 µM; 340,000 compounds, 1.2% hits; AID 492953;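 active = inhibition above the mean of all tested compounds plus 3 SD, cut at about 24% in these data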;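 note: 0% = enzyme with DMSO and 100% = wells lacking PAFAH1B2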
# Target sequence (P68402 whole entry, looked up): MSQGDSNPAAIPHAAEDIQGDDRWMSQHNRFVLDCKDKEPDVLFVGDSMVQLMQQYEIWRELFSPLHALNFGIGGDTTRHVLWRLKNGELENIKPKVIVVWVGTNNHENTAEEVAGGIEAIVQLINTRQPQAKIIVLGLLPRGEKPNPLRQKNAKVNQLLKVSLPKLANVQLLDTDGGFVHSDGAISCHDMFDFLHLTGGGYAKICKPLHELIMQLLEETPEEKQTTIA
# Fam108B inh = Fam108B inhibition, counter-screen for RBBP9 inhibitors | recombinant Fam108B, FP-Rh probe fluorescence polarization | inhibition, % at 9.51 µM | 300,000 compounds, 0.33% hits | AID 1947;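 active = inhibition above the screen mean inhibition plus 3 SD, computed separately per campaign, cut at about 18% in these data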;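 note: inhibitors lower polarization as less probe binds the enzyme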
# pPAFAH inh = inhibitors of human plasma PAF acetylhydrolase (pPAFAH); 330,000 compounds, 1.5% hits; inhibition, % at 3.39 µM; recombinant pPAFAH, FP-rhodamine probe fluorescence polarization;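 active = inhibition above the mean inhibition across the screen plus 3 SD, cut at about 25% in these data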;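 note: inhibitors block binding of the rhodamine activity-based probe so polarization drops; 0% = enzyme with DMSO and 100% = wells lacking pPAFAH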
# PAFAH1B3 FP inh = inhibitors of human PAFAH1B3; Q15102; recombinant PAFAH1B3, FP-rhodamine probe, fluorescence polarization; inhibition, % at 3.39 µM; 340,000 compounds, 0.28% hits; AID 492972;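 active = inhibition above the screen-wide average of all tested compounds plus 3 SD, cut at about 25% in these data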;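 note: 0% = enzyme with DMSO only and 100% = wells lacking PAFAH1B3 protein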
# PME-1 inh = blocks human protein phosphatase methylesterase 1; Q9Y570; recombinant PME-1, FP-Rh probe fluorescence polarization; inhibition, % at 5.9 µM; 320,000 compounds, 0.53% hits; AID 2130;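 active = inhibition above the campaign mean of all compounds plus 3 SD, cut at about 26% in these data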;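 note: competitive labeling of PME-1 active site by serine hydrolase directed probe; 0% = PME-1 with DMSO and 100% = wells lacking PME-1 enzyme; inhibitors block probe labeling so polarization falls and inhibition rises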
# Target sequence (Q9Y570 whole entry, looked up): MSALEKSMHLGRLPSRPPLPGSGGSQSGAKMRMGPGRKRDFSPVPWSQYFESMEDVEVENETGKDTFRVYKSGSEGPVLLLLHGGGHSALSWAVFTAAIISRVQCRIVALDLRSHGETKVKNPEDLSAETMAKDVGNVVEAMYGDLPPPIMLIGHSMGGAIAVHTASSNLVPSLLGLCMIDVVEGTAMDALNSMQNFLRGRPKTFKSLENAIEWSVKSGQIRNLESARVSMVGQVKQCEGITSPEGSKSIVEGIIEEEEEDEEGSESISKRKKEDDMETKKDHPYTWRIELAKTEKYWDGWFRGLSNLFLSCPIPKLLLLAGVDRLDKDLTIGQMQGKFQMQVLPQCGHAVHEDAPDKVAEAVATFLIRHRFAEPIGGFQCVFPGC
# Active calls of the source: *; · = no result shown.
SMILES,PAFAH2 FP inh,PAFAH1B2 inh,Fam108B inh,pPAFAH inh,PAFAH1B3 FP inh,PME-1 inh
COc1ccc(C2=CC3=C(Br)C(=O)C(C)(OC(=O)C4CCCC4)C(=O)C3=CO2)cc1 (stereo not given),13,7,7,25*,4,5
Cc1ccc(S(=O)(=O)Nc2nc(C)c(C(=O)NNS(=O)(=O)c3ccccc3)s2)cc1,12,29*,-2,7,9,-9
C=CCOc1ccc(/C=C2\SC(=S)N(C(C(=O)O)c3ccccc3)C2=O)cc1 (stereo not given),10,4,·,·,-9,·
COc1cc(-c2cc(=O)c3c(O)cc(O)cc3o2)ccc1O,·,·,3,11,·,-1
CCN(CC)c1ccc(/C=C2\CCC(/C=N/NC(=O)c3ccc(=O)n(C)c3)=C2N2CCOCC2)cc1,-1,3,3,29*,5,6
CC1CCN(S(=O)(=O)c2ccc(NC(=O)CN3CCOCC3)cc2)CC1,9,33*,-1,3,17,-2
Cc1[nH]c(=O)n(C(C)C)c(=O)c1Br,2,0,·,·,15,·
O=C(O)c1ncn(Cc2ccc(Br)cc2)c1C(=O)O,9,25*,6,1,8,2
Cc1noc(C)c1CSCC(=O)N(C)CC(=O)Nc1ccccc1Br,-5,1,-3,-2,-2,2
CCc1cc(CN2CCOCC2)c(NC(=O)c2ccccc2)s1,4,2,-4,6,7,-2
Cc1cc(C)c2c(NC(=S)NC(=O)c3ccccc3)n[nH]c2n1,-5,1,1,0,5,1
CC(C)NCC#CCOc1ccc(Cl)cc1,7,30*,-1,6,2,2
CCOC(=O)c1[nH]c2ccc(Cl)cc2c1-c1ccccc1,-5,2,4,1,0,-3
COc1ccc(O)c(C(c2c(C)[nH][nH]c2=O)c2c(C)[nH][nH]c2=O)c1,11,27*,6,4,38*,-1
Cc1ccc(C(CCN(Cc2ccccc2)C(=O)c2ccco2)c2ccco2)cc1 (stereo not given),15,-4,-3,30*,1,-14
COC(=O)c1cccc(Cn2c(Cl)c(/C=N/NC(=O)c3ccco3)sc2=O)c1,-1,-5,-4,-3,9,-1
CC#CC(=O)NCC1(N(C)Cc2ccccc2)Cc2ccccc2C1,-5,2,0,3,1,3
Cc1cccc(S(=O)(=O)Nc2ccc(-c3nc4ccc(C)cc4s3)cc2)c1,-29,-3,-9,33*,19,-1
O=C(Cc1ccc(Br)cc1)c1ccc(O)cc1O,-3,82*,3,4,4,-6
Cc1nc(COc2ccccc2Cl)sc1-c1ccnc(N)n1,3,5,-3,15,12,-3
O=C(Cn1cc(SCc2ccc(Cl)cc2)c2ccccc21)N1CCOCC1,-1,25*,-2,7,0,4
O=C(CCNS(=O)(=O)c1ccccc1)OCC(=O)c1ccc(F)cc1,8,7,4,34*,-3,4
Oc1ccc(CNc2ccccc2)c2cccnc12,12,4,2,4,26*,-3
CCOc1ccc(/C=C2\CCCc3c2nc2ccccc2c3C(=O)O)cc1OC,19,6,11,16,28*,4
CCCCC(CC)CNC(=O)CN(C)S(=O)(=O)c1cccc2nsnc12 (stereo not given),6,25*,1,3,9,10
SMILES,PAFAH2 FP inh,PAFAH1B2 inh,Fam108B inh,pPAFAH inh,PAFAH1B3 FP inh,PME-1 inh
O=C1C(Nc2ccc(O)cc2)=C/C(=N/S(=O)(=O)c2cccs2)c2ccccc21,35*,29*,·,·,64*,·
Cc1cc(Oc2ncccc2[N+](=O)[O-])c2cc(Cl)ccc2n1,-1,-1,2,26*,2,-2
CC(=O)C[C@@H](O)CC(=O)[C@@H]1OC(=O)CCCCCCCCc2ccccc21,-3,28*,·,3,-11,·
O=C(NCCN1CCOCC1)c1cccc(S(=O)(=O)Nc2ccc(Br)cc2)c1,5,1,·,34*,-3,-3
Cc1ccccc1C(=O)Nc1ccnn1C1CCN(C2CCSCC2)CC1,-4,1,0,7,1,-1
CCc1cc(=O)oc2cc(C)cc(OCC(=O)NC(Cc3ccc(Cl)cc3)C(=O)O)c12 (stereo not given),7,25*,-1,4,6,3
Nc1nc2c(c(=O)[nH]1)C(c1ccccc1)C1=C(N2)c2ccccc2C1=O (stereo not given),18,3,6,8,-5,-2
Cc1ccc(C)c(C(=O)N(Cc2nc(-c3ccc(Cl)cc3)no2)C(C)C)c1,4,-1,1,27*,1,-1
O=C(COC(=O)CCS(=O)(=O)c1ccc(Cl)cc1)NC1CCCCC1,1,9,2,20,11,3
Cc1ccc(S(=O)(=O)Nc2nc(C)c(C(=O)Nc3ccccc3)s2)cc1,3,5,-1,-1,7,1
NC(=O)C(CC(=O)O)NC(=O)[C@@H]1CCCNc2c(I)cc([N+](=O)[O-])cc2C(=O)N[C@@H](CO)C(=O)N[C@@H](Cc2ccc(O)cc2)C(=O)N1 (stereo not given in full),-1,8,-2,26*,7,0
O=C(Nc1ccccc1C(=O)NC(Cc1ccc(O)cc1)C(=O)O)c1ccccc1 (stereo not given),-3,-1,0,1,-7,0
O=C(c1cccc(NS(=O)(=O)c2ccc(Br)cc2)c1)N1CCN(c2ccccc2O)CC1,-10,25*,·,·,-1,·
CC1CCN(S(=O)(=O)c2nnc(NC(=O)c3ccccc3Br)s2)CC1,3,28*,-5,3,5,2
CCOC(=O)C1C(=O)N(C(=O)c2cncc(Br)c2)CC1c1ccccc1 (stereo not given),13,4,2,0,3,6
CN(C)c1ccc(N=Cc2ccco2)cc1,2,7,1,28*,6,6
COc1ccc(NC(=O)Cc2ccsc2)c(OC)c1,-2,6,-1,7,8,6
COc1ccc(CCc2nnc(CCC(=O)NCC3CCCO3)o2)cc1 (stereo not given),4,6,-4,0,10,0
COc1ccccc1CC(=O)NNS(=O)(=O)c1cccc([N+](=O)[O-])c1,0,2,-1,-5,8,1
CSc1cccc(NC(=O)c2cccc3cccnc23)c1,-2,2,-2,-2,-2,-12
CCc1cc(C(=O)Nc2nc(-c3ccccn3)cs2)sc1C,1,0,·,9,10,-1
Cc1ccc(NCC(=O)N/N=C\c2ccc[nH]2)cc1,·,·,-2,0,·,-2
COc1cccc(CN(C)C(=O)c2ccc(COc3ccc(Cl)cc3)cc2)c1OC,-7,25*,0,8,-3,-1
O=C(O)c1ccc(N/N=C/c2ccc(OC(=O)c3cccc(Cl)c3)cc2)cc1,16,3,3,17,5,41*

# Screening results from PubChem.
